About 5,100 (32%) of roughly 16,000 compounds were called active. Inconclusive results (about 25%) are left out. Calls come from the whole dose curve; as a rule, active = well fitted curve in the direction sought with a large enough effect; inconclusive = small, poorly fitted or top-dose-only effect, or effect the other way; inactive = no such curve, though single readings can be large or run the other way. Some of the results follow.
% is set by controls: 0 for no effect and ±100 for the full control effect.

The target in this assay is Cytochrome P450 3A4 (Homo sapiens) (UniProt P08684). The experiment in a line: Cytochrome panel assay with activity outcomes. Particulars: recombinant CYP, pro-luciferin dealkylation, luminescence, p450-cyp3a4; series mostly up to 57.1 µM.
Chain of Cytochrome P450 3A4 (Homo sapiens) (P08684 whole entry, looked up): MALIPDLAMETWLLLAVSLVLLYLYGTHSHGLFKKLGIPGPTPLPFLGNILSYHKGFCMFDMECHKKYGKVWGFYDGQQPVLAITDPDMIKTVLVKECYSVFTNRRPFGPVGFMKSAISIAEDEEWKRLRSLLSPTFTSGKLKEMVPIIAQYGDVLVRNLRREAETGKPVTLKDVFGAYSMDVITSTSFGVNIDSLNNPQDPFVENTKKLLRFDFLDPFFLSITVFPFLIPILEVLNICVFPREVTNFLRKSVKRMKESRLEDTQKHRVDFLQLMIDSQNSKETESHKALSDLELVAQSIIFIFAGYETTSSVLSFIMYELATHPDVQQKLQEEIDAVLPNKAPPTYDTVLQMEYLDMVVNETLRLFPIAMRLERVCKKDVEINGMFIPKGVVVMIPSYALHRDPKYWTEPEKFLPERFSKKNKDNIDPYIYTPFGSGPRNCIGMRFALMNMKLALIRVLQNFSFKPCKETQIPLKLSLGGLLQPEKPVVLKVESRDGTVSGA
Turning to `COc1ccccc1-c1cc(-n2ccnc2)ncn1`, the AC50 was 0.316 µM (active).

Consider `CC(C)(Oc1ccc(-c2cccc3ccccc23)cc1)C(=O)O`, for which the activity, negative = inhibition is -6.61% [at 11.4 µM] (inactive).

For the compound `CN(C)c1ccc(-c2cncnc2NCCN2CCOCC2)cc1`, the AC50 was 3.16 µM (active).

Consider `CCNC(=O)c1ccc(-n2nc(C(F)(F)F)c3c2CCCC3)cc1`, for which the AC50 entry was “inactive”.

For the compound `Cc1nc2cnc(N(C)C)nc2n(Cc2ccc(F)cc2)c1=O`, the half-maximal activity concentration (AC50) was 0.0251 µM (active).

As for `CCc1n[nH]c(=S)n1/N=C/c1ccc2c(c1)OCO2`, the half-maximal activity concentration (AC50) was 14.1 µM (active).

With `CCOc1cc(NC(=O)c2ccccc2[N+](=O)[O-])c(OCC)cc1NC(=O)CC(C)C`, the activity, negative = inhibition was 3.38% [at 2.29 µM] (inactive).

In the case of `CC(C)(C)c1nc(SCC(=O)Nc2ccc3c(c2)OCCO3)c2ccccc2n1`, the half-maximal activity concentration (AC50) was 7.08 µM (active).

Regarding `CCN(CC)CCc1nc(-c2ccccc2)no1`, the AC50 entry is “inactive”.

As for `Cc1ccc(-c2[nH]n3c(=O)c4c(nc3c2C)CCCC4)cc1`, the AC50 is 8.91 µM (active).

Consider `CN1CCc2cc(NC(=O)Nc3cccnc3)ccc21`, for which the AC50 is 12.6 µM (active).

In the case of `CC1=CC(=O)C=CC1(C)C(Cl)(Cl)Cl` (stereo unspecified), the activity, negative = inhibition is 2.38% [at 2.29 µM] (inactive).

Take `O=C1NCN(c2ccccc2)C12CCN(CCCC(c1ccc(F)cc1)c1ccc(F)cc1)CC2`: the AC50 result was “inactive”.

Take `CN[C@@H]1[C@H](O[C@H]2[C@@H](O[C@@H]3[C@@H](O)[C@@H](O)[C@@H](N=C(N)N)[C@@H](O)[C@@H]3N=C(N)N)O[C@@H](C)[C@]2(O)CO)O[C@H](CO)[C@@H](O)[C@@H]1O`: the activity, negative = inhibition is -18.2% [at 25.6 µM] (inactive).

As to `Cc1cccc(Nc2ccccc2C(=O)OCC(=O)NCc2ccco2)c1C`, the AC50 was 15.8 µM (active).

As for `COc1ccc(OCc2nnc(SCC(=O)N3c4ccccc4Sc4ccc(Cl)cc43)o2)cc1`, the half-maximal activity concentration (AC50) is 3.55 µM (active).

On to `COc1ncc2nc(-c3cccs3)c(=O)n(-c3ccccc3)c2n1`, for which the AC50 result was “inactive”.

Regarding `Cc1cnc(CNc2ncnc3ccc(-c4ccc5c(c4)OCO5)cc23)cn1`, the AC50 is 2.51 µM (active).

Consider `O=C(Nc1cccc(F)c1)N1CCC2(CC1)CCN(C(=O)c1csnn1)CC2`, for which the AC50 entry is “inactive”.

Regarding `CCCc1nn2c(=O)c(C(c3ccc(C)cc3)c3c(O)nc4sc(CCC)nn4c3=O)c(O)nc2s1`, the activity, negative = inhibition was -0.554% [at 2.29 µM] (inactive).

As to `O=C(Nc1nnc(C2CC2)s1)c1cc(S(=O)(=O)N2CCN(c3ccccc3)CC2)ccc1Cl`, the AC50 was 2 µM (active).

In the case of `CN1CCN(c2ncncc2-c2ccoc2)CC1`, the half-maximal activity concentration (AC50) was 7.94 µM (active).

Turning to `COc1cccc(Cn2c(=O)cnc3cnc(OC)nc32)c1`, the AC50 was 10 µM (active).

As for `CCCCN1C(=O)NC(NC(=O)c2ccco2)(C(F)(F)F)C1=O` (stereo unspecified), the activity, negative = inhibition was 2.31% [at 2.29 µM] (inactive).

`CC(C)N=c1cc2n(-c3ccc(Cl)cc3)c3ccccc3nc-2cc1Nc1ccc(Cl)cc1`: the activity, negative = inhibition is -8.96% [at 25.6 µM] (inactive).

Turning to `COc1ccc(NS(=O)(=O)c2cc(-c3nnnn3C)ccc2OC)cc1`, the activity, negative = inhibition is -15.9% [at 11.4 µM] (inactive).

As for `NNS(=O)(=O)c1cc(C(=O)O)cc(C(=O)O)c1`, the activity, negative = inhibition was -6.08% [at 11.4 µM] (inactive).

Consider `C[C@H](CO)NC(=O)[C@H](C)[C@@H]1C[C@@]1(C)[C@@H](NC(=O)OCc1ccccc1)c1ccccc1`, for which the half-maximal activity concentration (AC50) was 5.01 µM (active).

`O=C(Nc1nnc(SCc2ccc(Cl)cc2Cl)s1)C1COc2ccccc2O1` (stereo unspecified): the half-maximal activity concentration (AC50) is 4.47 µM (active).

`c1ccc2c(c1)C(=Nc1ccc(N=C3c4ccccc4-c4ccccc43)cc1)c1ccccc1-2`: the activity, negative = inhibition was -5.03% [at 11.4 µM] (inactive).

For the compound `O=C(O)C1CCN(c2c([N+](=O)[O-])cc(C(F)(F)F)cc2[N+](=O)[O-])CC1`, the AC50 result was “inactive”.

In the case of `CSc1nc(Oc2ccc(F)cc2)c2ccccc2n1`, the AC50 result was “inactive”.

`N#CCSc1ncnc2c1cnn2CCO`: the AC50 result was “inactive”.

In the case of `Cc1c(Cl)cccc1NC(=O)c1ccc(-n2ccnc2)nc1`, the AC50 is 0.0398 µM (active).

On to `Cc1[nH]n(C(C)(C)C)c(=O)c1Sc1ccc(Cl)cc1`, for which the concentration at half-maximal activity (AC50) was 15.8 µM (active).

For `Cc1cc(NC(=O)c2ccccc2Cl)c(C(C)C)cc1O`, the AC50 is 25.1 µM (active).

In the case of `O=C1NCCCC1C(=O)Nc1ccccc1C(F)(F)F` (stereo unspecified), the AC50 entry was “inactive”.

Turning to `Cc1ccc(N=Nc2c(O)ccc3cc(S(=O)(=O)O)ccc23)cc1`, the activity, negative = inhibition is -19% [at 11.4 µM] (inactive).

Take `CC1Cc2ccccc2N1C(=O)c1cc2c(=O)n3ccccc3nc2n1C` (stereo unspecified): the AC50 entry was “inactive”.

Consider `COc1ccc(-n2c(=O)c(-c3cccs3)nc3cnc(OC)nc32)cc1`, for which the concentration at half-maximal activity (AC50) is 7.94 µM (active).

Take `COc1ccc(C2C(=O)N(CCc3ccccc3)CC(=O)N2C2CCCC2)cc1` (stereo unspecified): the AC50 is 6.31 µM (active).

Take `COc1ccc(C(=O)[C@H](Br)[C@H](Br)C(=O)O)cc1`: the activity, negative = inhibition is 3.56% [at 11.4 µM] (inactive).

As for `COc1cc(-c2nc3ccccn3c2/N=C/c2ccccc2)ccc1O`, the AC50 is 7.08 µM (active).

In the case of `Cn1c(SCC(=O)N/N=C/C=C\c2ccco2)nc2ccccc21`, the activity, negative = inhibition is 9.61% [at 2.29 µM] (inactive).

With `CCOC(=O)CNc1c(-c2ccccc2)nc2ccc(Cl)cn12`, the AC50 entry was “inactive”.

With `CC1CCC2(CC1)N=C(N)Nc1nc3ccccc3n12` (stereo unspecified), the AC50 result is “inactive”.

For `O=C(O)c1cc(C(=O)O)nc(C(=O)O)c1`, the activity, negative = inhibition was -8.29% [at 11.4 µM] (inactive).

`COC(=O)CCCC(=O)O`: the activity, negative = inhibition was -18.6% [at 11.4 µM] (inactive).

For the compound `O=C(CCn1c(=O)[nH]c2ccsc2c1=O)Nc1ccc(F)c(F)c1`, the AC50 entry was “inactive”.

Take `CC(C)n1cc(/C=C2/SC(=O)N(CC(=O)Nc3ccc4c(c3)OCO4)C2=O)c2ccccc21`: the AC50 was 0.316 µM (active).

Take `CS(=O)(=O)Nc1cccc(-c2nc(Nc3ccncc3)c3ccccc3n2)c1`: the concentration at half-maximal activity (AC50) is 3.98 µM (active).

On to `COc1ccc(-c2cnnc(CCCn3ccnc3-c3ccccc3)n2)cc1`, for which the AC50 was 6.31 µM (active).

Regarding `O=C(O)[C@H]1CCCC[C@@H]1C(=O)Nc1nc2ccccc2[nH]1`, the activity, negative = inhibition is -6.18% [at 11.4 µM] (inactive).

Turning to `COc1cc(=O)n2c(n1)SCCC2`, the activity, negative = inhibition is -0.256% [at 2.29 µM] (inactive).

Turning to `COc1ccccc1-c1ccc2ncnc(NCCNC(C)=O)c2c1`, the AC50 was 20 µM (active).

As for `O=C(Nc1ccccc1)N1CCC2(CCNCC2)CC1`, the AC50 result was “inactive”.

As for `CCS(=O)(=O)N1CCC(C(=O)NCCCN2CCCC2)CC1`, the AC50 entry was “inactive”.

As to `O=C(CCS(=O)(=O)c1cccc2nsnc12)NC1CCCCC1`, the AC50 was 5.01 µM (active).

Regarding `CCOc1[nH]n(-c2ccc(Cl)cc2)c(=O)c1C=Nc1ccc(Cl)cc1`, the AC50 result is “inactive”.

For the compound `Cc1cc[n+](CC(=O)Nc2cc(C(F)(F)F)ccc2Cl)cc1`, the AC50 result is “inactive”.

Turning to `COc1ccc(-c2nc3c([nH]2)c(=O)n(C)c(=O)n3C)c(OC)c1`, the concentration at half-maximal activity (AC50) is 1.58 µM (active).

Consider `COc1cccc(-c2cncnc2NCc2cnc(C)cn2)c1`, for which the AC50 was 1.58 µM (active).

Turning to `N#Cc1ccc(CN2CC[C@@]3(CCCN(C(=O)c4cc(C(F)(F)F)cc(C(F)(F)F)c4)C3)C2)cc1`, the concentration at half-maximal activity (AC50) is 5.01 µM (active).

As for `O=C1C(SCCO)=C(SCCO)C(=O)c2ccccc21`, the half-maximal activity concentration (AC50) was 25.1 µM (active).

On to `O=C1/C(=C/c2cccnc2)SC(=S)N1Cc1ccco1`, for which the AC50 was 1 µM (active).

Turning to `CN1C(=O)C[C@H](c2ccccc2)C1=O`, the activity, negative = inhibition was -5.93% [at 25.6 µM] (inactive).

`CS(=O)(=O)N1CCC2(CCCN(C(c3ccccc3)c3ccccc3)C2)CC1`: the AC50 was 3.98 µM (active).

Consider `COc1ccc(S(=O)(=O)N2CC3CCCN3c3ccc(C(F)(F)F)cc32)cc1` (stereo unspecified), for which the half-maximal activity concentration (AC50) is 1 µM (active).

Take `CC(=O)Nc1ccc(S(=O)(=O)c2ccc(N)cc2)cc1`: the activity, negative = inhibition was -19.3% [at 11.4 µM] (inactive).

As for `CCOc1ccccc1NC(=O)C(=O)NCC1CCCN1CC` (stereo unspecified), the AC50 result is “inactive”.

On to `Cc1nnc(NC(=O)c2cccc(NC(=O)C(C)C)c2)s1`, for which the AC50 result was “inactive”.

On to `CCOC(=O)CCN1C(=O)[C@H]2[C@H]3[C@H](O)[C@H](O)C/C(=N/OC[C@@H](O)COCc4ccco4)[C@H]3CC[C@@H]2C1=O`, for which the activity, negative = inhibition is -22.6% [at 11.4 µM] (inactive).

`CC1CCCN(C/C=C/c2ccccc2[N+](=O)[O-])C1` (stereo unspecified): the AC50 result is “inactive”.

With `COc1ccc(CN[C@H](C)C(=O)O)cc1`, the activity, negative = inhibition was 0.14% [at 11.4 µM] (inactive).

On to `N[C@H](CCC(=O)N[C@H](CSN=O)C(=O)NCC(=O)O)C(=O)O`, for which the AC50 result is “inactive”.

For the compound `c1ccc(-n2ncc3c(NCCCN4CCOCC4)ncnc32)cc1`, the AC50 result is “inactive”.

Take `Cc1cc(C(=O)NNC(=S)NC(C)c2ccccc2)c2ccccc2n1` (stereo unspecified): the concentration at half-maximal activity (AC50) is 14.1 µM (active).

For the compound `Nc1ccc(S(=O)(=O)Nc2ccccn2)cc1`, the AC50 result is “inactive”.

For `CCC(NC(=O)c1ccccc1NC(=O)c1ccco1)C(=O)NC1CCCCC1` (stereo unspecified), the concentration at half-maximal activity (AC50) was 6.31 µM (active).

As to `O=C(c1ccccc1)N1CCSC1=S`, the AC50 result was “inactive”.

On to `N#C/C(=C\c1ccc(O)c(O)c1)C(=O)Nc1ccccc1`, for which the AC50 was 15.8 µM (active).

For the compound `COc1ccc(Oc2ncc3nc(C)c(=O)n(C)c3n2)cc1`, the AC50 is 25.1 µM (active).

As for `COn1c(SCc2cccc(Cl)c2)nc2ccccc2c1=O`, the AC50 result is “inactive”.

As to `CC1(C)CC(=O)C2=C(C1)Nc1cc3c(cc1C2c1ccc(F)cc1)OCO3` (stereo unspecified), the concentration at half-maximal activity (AC50) is 1 µM (active).

Consider `CCC(C)(C)n1nnnc1C(c1ccc(C)cc1)N1CCC(C)CC1` (stereo unspecified), for which the activity, negative = inhibition was 21.5% [at 2.29 µM] (inactive).

`CN1CCC(=NNC(=O)CSCc2ccccc2)CC1`: the half-maximal activity concentration (AC50) was 17.8 µM (active).

As for `COc1ccc(C)cc1NC(=O)c1cc2cc3ccc(C)cc3nc2o1`, the AC50 entry was “inactive”.

As to `FC(F)(F)c1nc2ccccc2nc1N/N=C/c1ccc(Cl)cc1`, the concentration at half-maximal activity (AC50) was 25.1 µM (active).

On to `CC[C@H](C)C(=O)O[C@H]1CCC=C2C=C[C@H](C)[C@H](CC[C@@H]3C[C@H](O)CC(=O)O3)[C@H]21`, for which the concentration at half-maximal activity (AC50) was 12.6 µM (active).

As for `COc1ccc(C(=O)c2ccc(OC)c(OC)c2)cc1OC`, the AC50 is 15.8 µM (active).

As to `O=C(Nc1ccc(-n2nncc2-c2ccco2)cc1)c1cc2ccccc2oc1=O`, the concentration at half-maximal activity (AC50) was 4.47 µM (active).
